Where a name gives a salt, the structure may show the parent alone.
Tests used:
Experiment in all cases: Euclidean distance of Cell Painting phenotypic profile (signed KS, 77 features) to DMSO centroid (dimensionless distance); 5 or 10 uM (library dependent); higher = stronger phenotypic change vs DMSO (phenoactivity)
Conditions in all cases: 48 h
786-O = system: 786-O
In short: (§1)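 Stained cells were imaged confocally at 20X with 9 fields per well, after 48 h of exposure to library compounds at 10 or 5 uM (set by library; 0.1% DMSO final). The cells were five cancer lines and a healthy fibroblast line. From the images, Harmony extracted 77 features, each expressed as a signed Kolmogorov-Smirnov statistic relative to same-plate vehicle wells. Phenoactivity is measured as Euclidean distance to the median vehicle profile, using plate-position-corrected, correlation-weighted profiles averaged across replicates at the top dose.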

A549 = system: A549
In short: as §1

FB = system: FB
In short: as §1

HEPG2 = system: HEPG2
In short: as §1

OVCAR4 = system: OVCAR4
In short: as §1

| Structure (SMILES) | Euclidean distance (786-O) | Euclidean distance (A549) | Euclidean distance (FB) | Euclidean distance (HEPG2) | Euclidean distance (OVCAR4) |
| --- | --- | --- | --- | --- | --- |
| C=C1C(=O)O[C@@H]2/C=C(\C)CC/C=C(\C)CC[C@@H]12 [Costunolide] | 1.27 | 0.924 | 1.01 | 1.29 | 0.93 |
| Cc1c(C)c2c(c(C)c1O)CC[C@@](C)(CCC[C@H](C)CCC[C@H](C)CCCC(C)C)O2 [Vitamin E] | 0.972 | 1.04 | 0.892 | 0.644 | 1.43 |
| C=CCc1ccc(O)c(-c2cc(CC=C)ccc2O)c1 [Magnolol] | 1.13 | 0.915 | 0.817 | 0.94 | 1.17 |
| Cc1cc2c(s1)Nc1ccccc1N=C2N1CCN(C)CC1 [Olanzapine] | 1.03 | 1.01 | 1.48 | 0.621 | 1.61 |
| CC(C(=O)O)c1ccc(-c2ccccc2)c(F)c1 (stereo not given) [Flurbiprofen] | 0.962 | 0.696 | 1.21 | 0.393 | 1.27 |
| Cc1cc(C)nc(NS(=O)(=O)c2ccc(N)cc2)n1 [Sulfamethazine] | 1.04 | 0.914 | 0.861 | 0.849 | 1.17 |
| CC1(C)C[C@@H]1C(=O)N/C(=C\CCCCSC[C@H](N)C(=O)O)C(=O)O [Cilastatin] | 0.899 | 0.574 | 1.49 | 0.578 | 0.796 |
| Cc1cc2c(C(N)=O)cccc2n1-c1nc2c(c(NCc3ccccc3)n1)COCC2 | 6.05 | 2.9 | 7.18 | 4.68 | 3.98 |
| Nc1nc(N)c2nc(-c3ccccc3)c(N)nc2n1 [Triamterene] | 1.01 | 2.17 | 1.13 | 1.45 | 1.29 |
| Cc1nnc(C(=O)NC(C)(C)c2nc(C(=O)NCc3ccc(F)cc3)c(O)c(=O)n2C)o1 [Raltegravir (MK-0518)] | 1.17 | 0.695 | 1.11 | 0.537 | 1.35 |
| CN(C)CCOC(c1ccccc1)c1ccccc1 [Diphenhydramine HCl] | 0.916 | 0.411 | 0.777 | 0.793 | 0.518 |
| CC(C)C(=O)Nc1ccc([N+](=O)[O-])c(C(F)(F)F)c1 [Flutamide] | 0.873 | 0.771 | 1.09 | 0.723 | 1.99 |
| CC1=C(/C=C/C(C)=C/C=C/C(C)=C/C(=O)O)C(C)(C)CCC1 [Tretinoin] | 1.24 | 1.29 | 2.68 | 1.21 | 1.18 |
| CC(=O)[C@H]1CC[C@H]2[C@@H]3CCC4=CC(=O)CC[C@]4(C)[C@H]3CC[C@]12C [Progesterone] | 0.734 | 0.774 | 0.883 | 0.863 | 0.832 |
| COC(=O)C1=C(C#N)NC(C)=C(C(=O)OC(C)C)C1c1cccc([N+](=O)[O-])c1 (stereo not given) [Nilvadipine] | 1.2 | 0.818 | 1.19 | 0.907 | 1.34 |
| Cc1oncc1C(=O)Nc1ccc(C(F)(F)F)cc1 [Leflunomide] | 2.25 | 2.41 | 2.37 | 1.3 | 2.17 |
| Cc1ncc([N+](=O)[O-])n1CC(C)O (stereo not given) [Secnidazole] | 1.02 | 0.496 | 0.982 | 1.12 | 0.655 |
| CC(CN(C)C)CN1c2ccccc2CCc2ccccc21 (stereo not given) [Trimipramine Maleate] | 1.08 | 1.02 | 1.91 | 1.2 | 1.57 |
| COc1ccc(CN(CCN(C)C)c2ccccn2)cc1 [Pyrilamine Maleate] | 0.832 | 0.864 | 1.11 | 0.605 | 1.5 |
| S=C(N/N=C1/CCCc2cccnc21)N1CCN(c2ccccn2)CC1 | 3.03 | 3.6 | 3.2 | 2.23 | 1.11 |
| Cc1ccsc1C(=CCCN1CCC[C@@H](C(=O)O)C1)c1sccc1C [Tiagabine] | 0.676 | 0.377 | 0.779 | 0.574 | 1.14 |
| C=C(C)[C@@H]1CC=C(CO)CC1 [Perillyl alcohol] | 0.887 | 0.815 | 0.953 | 1.09 | 1.74 |

| Structure (SMILES) | Euclidean distance (786-O) | Euclidean distance (A549) | Euclidean distance (FB) | Euclidean distance (HEPG2) | Euclidean distance (OVCAR4) |
| --- | --- | --- | --- | --- | --- |
| CCC1(c2ccccc2)C(=O)NCNC1=O [Primidone] | 1.2 | 0.708 | 1.19 | 0.442 | 2.2 |
| Cn1ccnc1S [Methimazole] | 1.71 | 1.61 | 2.81 | 1.08 | 2.25 |
| CN1CCN(C(c2ccccc2)c2ccccc2)CC1 [Cyclizine 2HCl] | 1.05 | 0.919 | 1.58 | 0.689 | 1.37 |
| CNC(=O)c1c(C)oc2cc(Oc3ncnc4cc(OC)c(OC)cc34)ccc12 [Fruquintinib] | 1.24 | 1.24 | 2.06 | 0.855 | 1.44 |
| CC1=C(C(=O)O)N2C(=O)[C@@H](NC(=O)[C@H](N)c3ccccc3)[C@H]2SC1 [Cephalexin] | 1.16 | 1.01 | 1.05 | 0.939 | 1.1 |
| CC/C=C\C/C=C\C/C=C\C/C=C\C/C=C\CCCC(=O)O [Eicosapentaenoic Acid] | 0.992 | 1.07 | 0.941 | 0.664 | 1.41 |
| CN(C(=O)c1ccc(F)cc1C(F)(F)F)C1CCN(c2nnc(-c3ccnn3C)c3ccccc23)CC1 | 1.45 | 0.959 | 1.03 | 1 | 1.53 |
| O=c1n(CCCN2CCN(c3cccc(Cl)c3)CC2)nc2ccccn12 [Trazodone] | 0.477 | 1.03 | 0.908 | 0.599 | 1.37 |
| O=C(c1ccccc1)c1ccc2n1CCC2C(=O)O (stereo not given) [Ketorolac tromethamine salt] | 0.861 | 0.868 | 0.834 | 0.47 | 0.82 |
| CCOC(=O)[N-]c1c[n+](N2CCOCC2)no1 [Molsidomine] | 0.969 | 1.06 | 0.842 | 0.73 | 1.63 |
| CO[C@@]12[C@H](COC(N)=O)C3=C(C(=O)C(C)=C(N)C3=O)N1C[C@@H]1N[C@@H]12 [Mitomycin C] | 3.14 | 3.37 | 3.89 | 3.46 | 3.61 |
| CC1(C)[C@@H](O[C@H]2O[C@H](C(=O)O)[C@@H](O)[C@H](O)[C@H]2O[C@@H]2O[C@H](C(=O)O)[C@@H](O)[C@H](O)[C@H]2O)CC[C@]2(C)[C@H]3C(=O)C=C4[C@@H]5C[C@@](C)(C(=O)O)CC[C@]5(C)CC[C@@]4(C)[C@]3(C)CC[C@@H]12 [Glycyrrhizin (Glycyrrhizic Acid)] | 1.52 | 0.67 | 1.38 | 0.607 | 1.47 |
| CC(C)(C)NC[C@H](O)COc1nsnc1N1CCOCC1 [Timolol Maleate] | 1.22 | 0.771 | 0.609 | 0.591 | 1.76 |
| CN1CC[C@H](c2c(O)cc(O)c3c(=O)cc(-c4ccccc4Cl)oc23)[C@H](O)C1 [Flavopiridol (Alvocidib)] | 3.09 | 3.07 | 3.22 | 2.66 | 3.72 |
| CCN1CCCC1CNC(=O)c1cc(S(N)(=O)=O)ccc1OC (stereo not given) [Sulpiride] | 0.713 | 1.29 | 0.953 | 1.17 | 0.676 |
| c1ccc(C2CN3CCSC3=N2)cc1 (stereo not given) [Tetramisole HCl] | 1.45 | 0.708 | 1.19 | 1.31 | 1.25 |
| CNC(=O)c1ccc(Nc2ncc(C(F)(F)F)c(NCc3nccnc3N(C)S(C)(=O)=O)n2)cc1 | 1.58 | 1.6 | 2.06 | 0.842 | 1.85 |
| COc1ccc2cc1Oc1ccc(cc1)C[C@H]1c3cc(c(OC)cc3CCN1C)Oc1c(OC)c(OC)cc3c1[C@H](C2)N(C)CC3 [Tetrandrine] | 4.3 | 4.1 | 2.97 | 1.84 | 2.11 |
| CC(C)(Cc1ccc2ccccc2c1)NC[C@@H](O)COc1cccc(Cl)c1C#N | 1.35 | 1.64 | 1.06 | 1.77 | 1.45 |
| C=C1CC[C@@H]2[C@](C)(CO)[C@H](O)CC[C@@]2(C)[C@@H]1C/C=C1/C(=O)OC[C@H]1O [Andrographolide] | 2.41 | 1.6 | 1.96 | 1.62 | 1.67 |
| CC1(C)[C@H](C(=O)O)N2C(=O)C[C@H]2S1(=O)=O [Sulbactam sodium] | 0.743 | 0.526 | 0.933 | 0.675 | 0.666 |
